Bioassay records: PubChem BioAssay, National Center for Advancing Translational Sciences (NCATS)
Most compounds without a hit are left out; they make up all but 18% or so of the library.
CtBP-E1A blk – qHTS Assay for Inhibitors of the CtBP/E1A Interaction. AlphaScreen GST-E1A/His-CtBP binding, 1536-well; stronger effect = lower value. CtBP / adenovirus E1A interaction (AlphaScreen). activity change, % (no concentration beside the values). AID 651724, 2012. 340,000 compounds, 0.49% hits; in the data active means activity change below about -65%; inconclusive means mostly about -30% to -63%
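AlphaScreen with 125 nM GST-E1A and 125 nM His-CtBP (5X stocks) in Tris pH 8.0, 300 mM NaCl, BSA, Tween 20, TCEP. Compounds preincubated 2 h at 37 deg C, then glutathione donor/nickel acceptor beads added for 1 h at 37 deg C in dark.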
DT40 TDP1 no CPT – qHTS for Inhibitors of human tyrosyl-DNA phosphodiesterase 1 (TDP1): qHTS in cells in absence of CPT; DT40 Tdp1-/- hTDP1 cells, no CPT, ATP luminescence, 48 h; 420,000 compounds, 15% hits; Potency, µM (highest dose often 46.2 µM), for the others: at the top dose activity change, negative = growth inhibition, most hits filed as inhibitors; AID 686978, 2013; further: potency means the concentration at half of the fitted maximal effect; nearly all actives have a fitted effect of over 55% in size
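Chicken DT40 Tdp1-/- cells complemented with human TDP1, screened without camptothecin (DMSO vehicle only), 400 cells/well. Compounds pin-transferred, cells incubated at 37 °C for at least 48 hr. Growth read as ATP-dependent luminescence (CellTiter-Glo, 30 min at RT).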
IL1B secr inh – qHTS for Inhibitors of Inflammasome Signaling: IL-1-beta AlphaLISA Primary Screen | activity change, % at 57.5 µM | THP-1 LPS/ATP IL-1B secretion, AlphaLISA, 16 h; stronger effect = lower value | 360,000 compounds, 4.7% hits; in the data active means activity change below about -50%; inconclusive means mostly about -30% to -49%
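Secreted IL-1B measured by AlphaLISA bead assay after 16 h compound exposure of THP-1 cells; compounds (final up to 57.5 uM) added 1 h before LPS (250 ng/mL) and ATP (1.25 mM) stimulation; lower signal means less secretion.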
TDP1 cell CPT – qHTS for Inhibitors of human tyrosyl-DNA phosphodiesterase 1 (TDP1): qHTS in cells in presence of CPT; chicken DT40 Tdp1-/-;hTDP1 cells + 20 nM CPT, ATP luminescence, 48 h; Potency, µM (highest dose often 46.2 µM), inactives show at the highest dose activity change, negative = growth inhibition, hits mostly inhibitors; 420,000 compounds, 12% hits; AID 686979, 2013; further: potency means the concentration at half of the fitted maximal effect; nearly all actives have a fitted effect of over 55% in size
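Cell growth measured by CellTiter-Glo luminescence after a minimum 48 h, 37 C compound exposure with 20 nM CPT in Tdp1-knockout DT40 cells stably expressing hTDP1, seeded 400/well; qHTS titration format.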
Six1-Eya2 inh – qHTS Assay for Inhibitors of the Six1/Eya2 Interaction. AlphaScreen GST-Six1/His-Eya2 binding, biochemical; stronger effect = lower value. activity change, % (test concentration not listed). 360,000 compounds, 0.56% hits; in the data active means activity change below about -65%; inconclusive means mostly about -30% to -63%
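AlphaScreen with GST-Six1 and His-Eya2 (5X mix: 250 nM and 500 nM), glutathione donor and nickel acceptor beads; buffer 50 mM Tris pH 8.0, 300 mM NaCl, 1 mM TCEP; 1 h at 37 C in the dark.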
TDP1 block – qHTS Assay for Inhibitors of Tyrosyl-DNA Phosphodiesterase (TDP1). Tyrosyl-DNA phosphodiesterase 1 (Homo sapiens), Q9NUW8. recombinant TDP1, AlphaScreen DNA substrate cleavage. Potency, µM (doses to about 130 µM), for inactives: at the highest dose activity change, negative = inhibition, hits mostly inhibitors. 350,000 compounds, 0.28% hits. AID 485290, 2010; further: potency means the concentration at half of the fitted maximal effect; nearly all actives have a fitted effect of over 40% in size
Target sequence (Q9NUW8 whole entry, looked up): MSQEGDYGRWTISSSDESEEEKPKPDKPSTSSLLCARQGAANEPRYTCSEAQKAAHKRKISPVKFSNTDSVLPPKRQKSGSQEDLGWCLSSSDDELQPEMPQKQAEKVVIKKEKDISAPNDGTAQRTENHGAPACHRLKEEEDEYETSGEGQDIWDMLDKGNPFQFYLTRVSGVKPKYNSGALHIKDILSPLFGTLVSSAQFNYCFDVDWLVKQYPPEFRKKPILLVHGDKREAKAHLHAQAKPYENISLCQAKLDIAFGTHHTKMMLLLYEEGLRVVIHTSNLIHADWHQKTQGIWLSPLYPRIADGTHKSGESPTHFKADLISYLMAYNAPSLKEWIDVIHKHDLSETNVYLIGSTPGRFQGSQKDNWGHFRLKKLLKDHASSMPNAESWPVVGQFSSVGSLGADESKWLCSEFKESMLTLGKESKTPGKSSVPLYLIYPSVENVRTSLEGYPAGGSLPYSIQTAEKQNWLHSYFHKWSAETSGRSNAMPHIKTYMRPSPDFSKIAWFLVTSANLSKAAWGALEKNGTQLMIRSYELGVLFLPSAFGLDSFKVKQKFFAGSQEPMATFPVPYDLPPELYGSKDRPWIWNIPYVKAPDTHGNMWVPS
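Recombinant human Tdp1 (E. coli-expressed, 1 nM final) preincubated with compounds 15 min at room temperature, then 5'-biotin/3'-phosphotyrosine-FITC DNA substrate (15 nM final) added for 5 min. AlphaScreen beads (10 ug/ml final) added 10 min; cleavage lowers signal.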
Numbers without * were called inactive; ? = inconclusive; · = no result shown; [ ] = another dose, or the depositor's remark. Unless noted, the call rests on the fitted dose curve; in most records, active means well fitted curve in the direction sought with a large enough effect; inconclusive means small, poorly fitted or top-dose-only effect, or another doubt; inactive means no such curve, though single readings can be large; an effect the other way counts as inactive or inconclusive. On the % scale 0 is the no-effect control and ±100 the full control effect.

SMILES	CtBP-E1A blk	DT40 TDP1 no CPT	IL1B secr inh	TDP1 cell CPT	Six1-Eya2 inh	TDP1 block
CCN(CC)CCNC(=O)Cn1cnc2sc(C)c(S(=O)(=O)N3CCN(c4ccccc4OC)CC3)c2c1=O	2	8%	-9	1%	5	-8%
COc1cc(OC)c(S(=O)(=O)N2CCOCC2)cc1S(=O)(=O)N1CCOCC1	3	16%	7	10%	-2	3%[56.1 µM]
Cc1cc(C)cc(C(=O)NCC(=O)OCC(=O)N(C)c2ccccc2)c1	13	?	-3	?	0	0%
CC(=O)c1ccc(N2CCC(c3cc(-c4ccc(Cl)cc4Cl)n[nH]3)CC2)c([N+](=O)[O-])c1	?	6.5µM*	-55*	4.1µM*	?	8%
O=C(CSc1nnc2nnc3ccccc3n12)N1CCOCC1	2	17%	11	-28%	0	2%
Cc1nc(C)c(-c2csc(Nc3ccc(S(N)(=O)=O)cc3)n2)s1	0	?	-59*	?	-15	2%
O=C(OCC(=O)N(CCc1ccccc1)Cc1ccccc1)c1ccccc1O	1	?	5	18µM*	44	0%
CCN(CC)c1ccc(NC2CC(=O)N(CCc3ccc(OC)cc3)C2=O)cc1 (stereo not drawn)	-18	15µM*	-10	13µM*	?	10%
CCCCN1C(=O)C(CC(=O)NCCc2ccccn2)CC(C(=O)N(C)C)=C1C (stereo not drawn)	4	9%	16	-1%	3	·
O=C(/C=C/c1ccccc1)Nc1nc2n(n1)C(c1ccc(F)cc1)C=C(c1ccccc1)N2 (stereo not drawn)	·	8.2µM*	·	7.3µM*	·	11%
CC(=O)c1c(C)oc2c1cc(NS(=O)(=O)c1c(C)cc(C)cc1C)c1ccccc12	·	·	·	·	·	0%
CC(=O)Nc1cn(-c2ccccc2)nc1-c1ccccc1	-1	10%	-79*	1%	8	-3%
O=C(NCC1CCCO1)C1CCN(S(=O)(=O)c2cccnc2)CC1 (stereo not drawn)	-1	-15%	3	3%	8	7%
CCN(CC)CCNC(=O)c1ccc(NC(C)=O)cc1	3	-2%	5	4%	1	7%
Clc1ccc(-c2nnc(-c3ccccc3)c(N3CCSCC3)n2)cc1	-13	?	-30	21µM*	-17	-1%
COc1ccc(CCNS(=O)(=O)c2ccc3c(c2)NC(=O)C(C)S3)cc1OC (stereo not drawn)	0	?	-16	-30%	6	1%
Cc1cc(C)nc(-n2nc(C)cc2NC(=O)c2cccc(S(=O)(=O)N3CCOCC3)c2)n1	-4	21µM*	-8	?	1	3%
COc1ccc(Cl)cc1NC(=O)c1noc2c1CCCC2	-5	-3%	12	-11%	15	0%
O=C(Cn1nnc(-c2ccc(F)cc2)n1)Nc1cccc(S(=O)(=O)N2CCCC2)c1	-3	?	13	21µM*	-5	-1%
O=C(NCc1ccco1)C(C(=O)c1ccccc1)n1ccccc1=O (stereo not drawn)	-1	?	-1	0%	8	3%
Cc1cccc(NC(=O)c2cccc(NC(=O)c3ccco3)c2)c1	-6	-13%	-27	-25%	4	·
CC1=C(C(=O)Nc2ccc(Cl)cc2)C(c2cccs2)n2nc(SCc3cccc(Cl)c3)nc2N1 (stereo not drawn)	·	-21%	·	-3%	·	-2%[12.3 µM]
CC(C)c1cc(Br)ccc1OCCN1C(=O)NC(C)(C)C1=O	6	-14%	-10	-23%	-6	0%
Cc1ccsc1/C=N/NC(=O)c1nnn(-c2nonc2N)c1-c1ccc2c(c1)OCO2	-13	-18%	-52*	?	-6	2%
COc1ccc(/C=C(\C#N)c2nc3ccc(C)cc3[nH]2)cc1Oc1ccc(C(F)(F)F)cc1[N+](=O)[O-]	-1	16µM*	51	?	-2	8%
SMILES	CtBP-E1A blk	DT40 TDP1 no CPT	IL1B secr inh	TDP1 cell CPT	Six1-Eya2 inh	TDP1 block
O=C1c2ccccc2NC(c2cccc([N+](=O)[O-])c2)N1CCc1ccccc1 (stereo not drawn)	-10	?	-83*	-22%	-15	8%
CCOC(=O)c1c(C)[nH]c(C)c1C(=O)COC(=O)/C=C/c1ccc(OC(F)F)cc1	-6	?	-54*	?	-17	3%
CCCCNC(=O)C1CC(c2c(Cl)cccc2Cl)=NO1 (stereo not drawn)	·	9.2µM*	20	9.2µM*	0	1%
Cc1ccc(-n2nc(-c3ccccc3)c3cnc4cc5c(cc4c32)OCO5)cc1C	·	-20%	·	-10%	·	0%
COCCn1nnnc1C(c1ccccn1)N1CCN(c2cccc(C)c2C)CC1 (stereo not drawn)	-2	?	17	-16%	-8	-2%
COCC(C)N=C1NN=C(c2cc(C)n(Cc3ccccc3Cl)c2C)CS1 (stereo not drawn)	-9	12µM*	?	13µM*	-5	9%
Cc1cc(C([O-])=C(C(=S)Nc2ccccc2)[n+]2ccccc2)c(C)n1-c1ccccc1	-19	?	18	?	-21	·
Cc1ccc(-c2nnc(NC(=O)CCS(=O)(=O)c3ccccc3)o2)c(C)c1	4	-16%	-6	-18%	0	·
O=C(Nc1c(Cl)cc(Cl)cc1-c1nc2ccccc2s1)c1ccc(Br)o1	13	?	36	?	7	2%
CCC(C)NC(=O)CNC(=O)Cn1c(C)cc2ccccc2c1=O (stereo not drawn)	4	0%	0	1%	6	-1%
CC(C)C[C@H](NC(=O)c1nc[nH]c1C(=O)N1CCC(C)CC1)C(=O)OCc1ccccc1	23	-18%	-9	?	20	7%
CCOC(=O)c1c(C=O)c(C)n(Cc2ccc(C)cc2)c1C	-13	23µM*	-6	?	-15	11%
CCc1nnc2c3ccccc3nc(Nc3ccc(C(C)=O)cc3)n12	·	7.3µM*	·	?	·	-4%
CC(=O)c1ccc(Nc2nc(-c3sc(C)nc3C)cs2)cc1	-14	1.8µM*	1	2.1µM*	-10	·
COc1ccc(C2Oc3ccccc3C(=O)N2Cc2ccccc2)cc1COc1ccc(NC(C)=O)cc1 (stereo not drawn)	·	·	·	·	·	1%
Cc1cc2nc(-c3ccccc3)c(CC3CCCCC3)n2c(C)c1Br	17	15µM*	33	23µM*	8	·
